ELG1 repair inh: inhibitors of ELG1-dependent DNA repair in HEK293T cells; Potency, µM (series often up to 46.1 µM), for inactives: at the top dose activity change, negative = inhibition, hits mostly inhibitors; HEK293T ELG1-luciferase reporter, luminescence, 16 h; DNA damage induced by 5-fluorouridine; actives 2.3% (n = 330,000); further: on the % scale 0 is the no-effect control and ±100 the full control effect; nearly all actives have a fitted effect of over 55% in size
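Step one: seed 2,000 cells per well. Step two: pin-transfer compound or DMSO alongside 5-fluorouridine. Step three: incubate 16 hr, 37 °C, 5% CO2. Step four: add ONE-Glo, wait 30 min, read luminescence.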
SMN2 splice up: SMN2 splice variant enhancement; HEK293 SMN2-luciferase splicing reporter, luminescence, 30-36 h; Potency, µM (top dose mostly 46.1 µM), without a hit: at the highest dose activity change, positive = activation, actives largely listed as activators; actives 2.8% (n = 210,000); further: % of control where 0% means no effect; nearly all actives have a fitted effect of over 55% in size
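HEK293 cells carry an SMN2 minigene-luciferase reporter in which exon 7 inclusion puts luciferase in frame. Cells were seeded at 2000 cells/well, attached for 10-12 hours, then exposed to compounds for 30-36 hours at 37C before ONE-Glo luminescence.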
NPC1 prom act: activates the NPC1 promoter; Potency, µM (highest dose often 9.22 µM), inactives show top-dose activation, most hits filed as activators; actives 2.4% (n = 320,000); Huh7 NPC1 promoter luciferase reporter, 24 h; further: % of control where 0% means no effect; nearly all actives have a fitted effect of over 60% in size
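In 1536-well qHTS, Huh7 cells harboring an NPC1 promoter–luciferase construct received compound for 24 h; activation was quantified by luminescence following luciferase reagent addition.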
Rab9 prom act: Rab9 promoter activation. Huh7 Rab9 promoter-luciferase reporter, luminescence, 24 h. Potency, µM (top dose mostly 9.22 µM), without a hit: at the top dose activation, negative = inhibition, usual class: activators. actives 2.8% (n = 320,000); further: % of control where 0% means no effect; nearly all actives have a fitted effect of over 60% in size
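Steps: seed 1500 Huh7 Rab9-luc cells per well, rest 2 h at 37 °C; add compound in DMSO; incubate 24 h; add luciferase reagent, 10 min ambient; read luminescence.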
ELG1 genotoxic: inducers of genotoxicity in HEK293T ELG1-luciferase cells; AID 504466; Potency, µM (top dose mostly 46 µM), inactives show at the top dose activity change, positive = activation, hits mostly activators; actives 1.3% (n = 330,000); HEK293T ELG1-luciferase reporter, luminescence, 16 h; further: % of control where 0% means no effect; nearly all actives have a fitted effect of over 60% in size
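HEK293T cells expressing luciferase-tagged ELG1 were treated with compound or DMSO for 16 hr at 37°C. Luciferase activity was then read after 30 min with ONE-Glo at room temperature; rising signal flags genetic stress.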
FLuc counter: inhibits or activates purified firefly luciferase, miR-21 counter-screen. P08659. purified FLuc, Km substrates, luminescence inhibition. Potency, µM (highest dose often 57.5 µM), for inactives: at the highest dose activity change, negative = inhibition, usual class: inhibitors. actives 6.9% (n = 360,000). AID 588342;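 further: plate controls were vehicle for no effect and reference inhibitor for full effect; nearly all actives have a fitted effect of over 55% in size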
Target sequence (P08659 whole entry, looked up): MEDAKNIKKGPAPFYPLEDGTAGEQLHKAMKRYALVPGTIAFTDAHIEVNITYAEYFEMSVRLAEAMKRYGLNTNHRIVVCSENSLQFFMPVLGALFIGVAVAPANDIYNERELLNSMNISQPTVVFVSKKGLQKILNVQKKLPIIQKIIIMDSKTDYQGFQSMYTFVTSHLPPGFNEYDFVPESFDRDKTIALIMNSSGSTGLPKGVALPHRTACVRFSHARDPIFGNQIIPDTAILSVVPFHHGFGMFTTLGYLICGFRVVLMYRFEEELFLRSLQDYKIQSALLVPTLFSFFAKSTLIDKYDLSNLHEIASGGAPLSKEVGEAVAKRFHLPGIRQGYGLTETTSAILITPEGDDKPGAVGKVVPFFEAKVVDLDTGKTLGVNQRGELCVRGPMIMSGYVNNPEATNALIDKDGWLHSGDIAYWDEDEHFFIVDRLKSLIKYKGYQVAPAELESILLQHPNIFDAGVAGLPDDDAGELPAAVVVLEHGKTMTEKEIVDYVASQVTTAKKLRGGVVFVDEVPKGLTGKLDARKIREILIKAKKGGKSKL
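Purified P. pyralis luciferase, 10 nM final, with Km-level 10 uM D-luciferin and 10 uM ATP in 50 mM Tris acetate pH 7.5, 10 mM Mg acetate, 0.01% Tween-20, 0.05% BSA; 6-point qHTS titration about 60 µM downward; luminescence read.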
Starred values were filed as active, the others as inactive; ? = inconclusive; nt = no result shown; [ ] = dose if it differs, or a comment. Only some compounds are listed: those with a hit (about 9.2% of all), similar ones and a draw of the others. The call rests on the fitted dose curve; in most records, active means well fitted curve in the direction sought with a large enough effect; inconclusive means small, poorly fitted or top-dose-only effect, or another doubt; inactive means no such curve, though single readings can be large; an effect the other way counts as inactive or inconclusive. Potency means the concentration at half of the fitted maximal effect.

SMILES | ELG1 repair inh | SMN2 splice up | NPC1 prom act | Rab9 prom act | ELG1 genotoxic | FLuc counter
Brc1ccc(-c2noc(C3CCCCC3)n2)cc1 | ? | nt | ? | 2.8µM* | ? | 6.7µM*
CC(Cc1cccnc1)NC(=O)c1cc(COc2ccc(F)cc2Cl)on1 (stereo unspecified) | 12% | nt | -13% | 9% | -2% | 13µM*
Oc1ccc(Cl)cc1C1=NNC(c2cccs2)C1 (stereo unspecified) | ? | nt | -5% | 7% | -16% | ?
S=C(Nc1ccc(Cl)cc1)N1CCCC1 | 23% | ? | 1% | 1% | 10% | ?
COc1cccc(NC(=O)Nc2cc(C)ccc2F)c1 | ? | 22% | 29% | 20% | 7% | 24µM*
O=[N+]([O-])c1cccc(-c2nnc(-c3ccc4c(c3)OCO4)o2)c1 | ? | 11µM* | 2.5µM* | 2.2µM* | ? | 2.7µM*
C=CCSc1nnc(-c2cccc3ccccc23)o1 | 3% | nt | nt | nt | 0% | nt
COc1ccc(/C=N/Nc2nonc2N)cc1 | ? | 5% | 13% | 23% | 3% | ?
CN1CCC(NC(=S)NC2CC2)CC1 | 12% | -8% | -1% | -2% | 5% | -1%
COc1ccc(-c2cc3nc(C)cc(N)n3n2)cc1 | ? | 1.1µM* | 0.11µM* | 0.35µM* | ? | 0.38µM*
CC(C)CCn1c2ccccc2c2cc(CC(N)=O)ccc21 | 2% | nt | -11% | 1% | 3% | 2%
CCOC(=O)c1cc(-c2ccc(C)o2)n[nH]1 | 10% | -12% | -4% | -1% | 4% | ?
Cc1ccc(CNC(=O)Cn2ncc3c(C)n(Cc4ccc(Cl)cc4)c(C)c3c2=O)cc1 | nt | 26% | nt | nt | nt | 2%
O=C(Nc1cccc(-c2nc3ncccc3o2)c1)c1cc2ccccc2o1 | ? | 1% | ? | ? | -2% | 8.5µM*
Cc1ccc2nc(-c3ccncc3)c(Nc3ccccc3)n2c1 | 11% | 18µM* | -1% | 0% | -1% | 0%
C/C(=N\Nc1nccnc1Cl)c1ccc(Br)cc1 | 28% | nt | ? | 17% | 7% | ?
CC(C)c1ccc(N=C(N)N=C(N)N)cc1 | 21µM* | -33% | -24% | -11% | -14% | 4%
Cc1noc(C)c1C(=O)Nc1sc2c(c1C(N)=O)CCCCC2 | ? | 3% | 10% | -5% | -1% | ?
COc1ccccc1N(C)S(=O)(=O)c1ccc(C(=O)Nc2nccs2)cc1 | ? | nt | -1% | -2% | -9% | -10%
CC(c1ccon1)N(C)C(=O)CCc1nnc(Cc2ccc(-c3ccccc3)cc2)o1 (stereo unspecified) | ? | nt | -2% | -4% | -8% | ?
NC(N)=NC(N)=Nc1ccccc1 (tested in a mixture with another compound) | nt | -2%[9.22 µM] | nt | nt | nt | nt
O=C(COC(=O)c1cc2ccccc2oc1=O)Nc1cccc(S(=O)(=O)N2CCCCCC2)c1 | ? | 17% | 2% | 12% | ? | -19%
CCCN1C(=O)c2cc(C(=O)Nc3ccccc3C)ccc2C1Nc1ccccc1C (stereo unspecified) | 23µM* | nt | 1% | -15% | -7% | 2%
CCCCOC(=O)Nc1ccc(C(=O)OC)cc1 | ? | -2% | ? | ? | ? | 12µM*
COc1ccc(C(=O)NC(=S)NCc2ccc(-c3nc4ccccc4o3)cc2)cc1OC | 17% | 14% | -1% | 0% | ? | -7%
COc1ccccc1-c1cnn2c(NCCc3ccccc3)cc(C)nc12 | ? | nt | 15% | 19% | 10% | 11µM*
COCCN=c1scc(-c2ccco2)n1/N=C/c1ccc(O)c(O)c1O | 20% | 7% | -4% | -5% | 9% | 17µM*
COc1ccc(NC(=O)Nc2cc(C)ccc2F)cc1 | ? | ? | 3.5µM* | 2.8µM* | 23µM* | 12µM*
CCOc1cc(/C=N/Nc2nc(-c3cccc(S(=O)(=O)N4CCCC4)c3)cs2)ccc1O | 21µM* | -118% | -1% | 2% | -10% | -2%

Compound activity: PubChem, National Center for Advancing Translational Sciences (NCATS)
